From PubChem BioAssay AID1159580 (chemical genetic matrix, 2015)
Values joined by “and” are separate entries in the source; they are usually repeats but may differ in a detail not shown here. Identical values can stand only once. The whole screen tested about 5,500 compounds, of which about 2,000 (36%) were called active. Not shown: some 18% with an inconclusive outcome. Cut-off read from the data, not from the text of the source: active = normalized growth mostly below about 0.91 (no sharp cut-off); inconclusive = no clear call, values can overlap the other calls; inactive = mostly above about 0.92. The list shows a part of the results. Where a SMILES comes first, the peptide text is derived from it. Bridges are numbered along the chain shown (N, C = ends). [ ]: non-standard residue; d: D form. The star is where a group is joined. Octanoyl(6-Me) = CCC(C)CCCCC(=O)*; Dab = NCC[CH](N)C(=O)O

Experiment: chemical genetic growth profiling, strain panel (AID 1159580);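 note: tested at 20 µM; growth read once vehicle control cultures reached saturation at 30 °C; 1 = growth at the plate median or of vehicle wells; lower values mean less growth of the strain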
Conditions: S. cerevisiae deletion strains, growth OD

Measured: normalized growth

CCC(C)CCCCC(=O)NC(CCN)C(=O)NC(C(=O)NC(CCN)C(=O)NC1CCNC(=O)C(C(C)O)NC(=O)C(CCN)NC(=O)C(CCN)NC(=O)C(CC(C)C)NC(=O)C(Cc2ccccc2)NC(=O)C(CCN)NC1=O)C(C)O (configuration not stated) ({Octanoyl(6-Me)}-[Dab]T[Dab][Dab][Dab]FL[Dab][Dab]T; lactam 4-C; configuration not given here)
inactive: locus YAL013W, strain DEP1, hits give low values 1 | locus YAL021C, strain ccr4, hits give low values 0.95 | locus YAL026C, strain drs2, hits give low values 0.934 | locus YAL030W, strain snc1, hits give low values 0.99 | locus YBL061C, strain skt5, hits give low values 0.99 | locus YBR009C, strain hhf1, hits give low values 0.98 | locus YBR021W, strain FUR4, hits give low values 0.996 | locus YBR023C, strain chs3, hits give low values 0.99 | locus YBR171W, strain sec66, hits give low values 1 | locus YBR229C, strain ROT2, hits give low values 1 | locus YBR231C, strain swc5, hits give low values 1 | locus YBR279W, strain paf1, hits give low values 0.99 | locus YCL011C, strain gbp2, hits give low values 0.995 | locus YCL016C, strain dcc1, hits give low values 0.975 | locus YCL029C, strain bik1, hits give low values 1.02 | locus YCL061C, strain MRC1, hits give low values 0.959 | locus YCL069W, strain vba3, hits give low values 0.999 | locus YCR088W, strain abp1, hits give low values 0.997 | locus YDL005C, strain med2, hits give low values 0.99 | locus YDL035C, strain GPR1, hits give low values 0.973 | locus YDL040C, strain nat1, hits give low values 1 | locus YDL074C, strain BRE1, hits give low values 1.01 | locus YDL101C, strain DUN1, hits give low values 1.02 | locus YDL134C, strain PPH21, hits give low values 0.997 | locus YDL185W, strain tfp1, hits give low values 1 | locus YDL192W, strain arf1, hits give low values 0.991 | locus YDR001C, strain nth1, hits give low values 1.01 | locus YDR069C, strain doa4, hits give low values 0.989 | locus YDR101C, strain arx1, hits give low values 1.01 | locus YDR137W, strain rgp1, hits give low values 1.08 | locus YDR150W, strain NUM1, hits give low values 0.995 | locus YDR159W, strain sac3, hits give low values 0.985 | locus YDR162C, strain NBP2, hits give low values 0.99 | locus YDR195W, strain ref2 0.953 | locus YDR297W, strain sur2, hits give low values 0.994 | locus YDR318W, strain mcm21, hits give low values 1.01 | locus YDR334W, strain swr1, hits give low values 1 | locus YDR335W, strain msn5, hits give low values 0.998 | locus YDR388W, hits give low values 1.01 | locus YDR392W, strain spt3, hits give low values 0.802 | locus YDR502C, strain sam2, hits give low values 0.997 | locus YEL003W, strain gim4, hits give low values 0.997 | locus YEL037C, strain rad23, hits give low values 1 | locus YEL061C, strain CIN8 (second series), hits give low values 1 | locus YEL061C, strain CIN8, hits give low values 0.998 | locus YER015W, strain faa2, hits give low values 0.992 | locus YER016W, strain bim1, hits give low values 1 | locus YER110C, hits give low values 1.02 | locus YER111C, strain swi4, hits give low values 1 | locus YER155C, strain BEM2 (second series), hits give low values 0.91 | locus YER155C, strain BEM2, hits give low values 1.02 | locus YER167W, strain BCK2, hits give low values 0.996 | locus YFR010W, strain ubp6, hits give low values 0.999 | locus YGL078C, strain dbp3, hits give low values 0.993 | locus YGL086W, strain mad1, hits give low values 0.989 | locus YGL167C, strain pmr1, hits give low values 0.978 | locus YGL173C, strain kem1, hits give low values 0.99 | locus YGL227W, strain vid30, hits give low values 1.01 | locus YGL240W, strain doc1, hits give low values 0.986 | locus YGL248W, strain PDE1, hits give low values 1.01 | locus YGL253W, strain hxk2, hits give low values 1.01 | locus YGR078C, strain PAC10, hits give low values 1.02 | locus YGR135W, strain pre9, hits give low values 0.998 | locus YGR229C, strain SMI1, hits give low values 0.976 | locus YGR252W, strain gcn5, hits give low values 0.937 | locus YHR013C, strain ard1, hits give low values 0.901 | locus YHR027C, strain rpn1, hits give low values 0.989 | locus YHR030C, strain SLT2, hits give low values 1 and 0.991 | locus YHR079C, strain IRE1 (second series), hits give low values 1.01 | locus YHR079C, strain IRE1, hits give low values 0.995 | locus YHR094C, strain hxt1, hits give low values 1.01 | locus YHR129C, strain ARP1, hits give low values 1.01 | locus YHR142W, strain chs7, hits give low values 1.01 | locus YHR200W, strain rpn10, hits give low values 0.996 | locus YIL066C, strain RNR3, hits give low values 0.984 | locus YIL073C, strain SPO22, hits give low values 1.02 | locus YIL125W, strain kgd1, hits give low values 0.994 | locus YIR030C, strain dcg1, hits give low values 1.01 | locus YJL092W, strain hpr5, hits give low values 1 | locus YJL095W, strain BCK1 (second series), hits give low values 1.01 | locus YJL095W, strain BCK1, hits give low values 1.02 and 1 | locus YJL115W, strain asf1, hits give low values 0.977 | locus YJL129C, strain trk1, hits give low values 1.09 | locus YJL134W, strain LCB3, hits give low values 1 | locus YJL154C, strain vps35, hits give low values 1.01 | locus YJL164C, strain tpk1, hits give low values 0.98 | locus YJL166W, strain qcr8, hits give low values 0.981 | locus YJL168C, strain set2, hits give low values 1.01 | locus YJL187C, strain SWE1 (second series), hits give low values 1.02 | locus YJL187C, strain SWE1, hits give low values 0.998 | locus YJR043C, strain POL32, hits give low values 1.02 | locus YJR066W, strain TOR1, hits give low values 0.97
